Myeloid diff MLP: promotes myeloid progenitor differentiation; calls only at 10 µM; 1% of 360,000 active; ER-HoxA9 myeloid progenitors, lysozyme-GFP differentiation, flow cytometry;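 active means normalized GFP-positive differentiation at or above the plate's own cutoff, the solvent-only control mean plus 3 SD; inconclusive means no clear call, values can overlap the other calls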;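 further: cells exposed to compound for four days before flow analysis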
RAD54 inh: blocks human RAD54 Holliday junction branch migration; 0.14% of 360,000 active; Q92698; FAM/BHQ fluorescence; inhibition, % at 10.4 µM;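 active means mean normalized replicate activity at least 40 and at least half of replicates scoring 40 or more; inconclusive means only one of the two criteria met; inactive means mean below 40 and under half of replicates reaching 40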;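 further: 0% = median of neutral control wells and 100% = median of positive control wells; inhibitors cause a drop in the FAM fluorescence signal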
Vif inh: blocks HIV Vif function; HEK293T cells, Vif self-association by quenched fluorescence, imaging, 24 h; inhibition, % at 7.49 µM; AID 602346; 0.35% of 340,000 active; in the data active means inhibition above about 50%, passing the limit was not always enough; inconclusive means no clear call, values can overlap the other calls; inactive means below about 31%
ABCB6 inh 2: blocks the human ABCB6 transporter. Q9NP58. K562-ABCB6 porphyrin accumulation, flow cytometry, 1 h; stronger effect = lower value. fluorescence ratio to DMSO, % at 10 µM. 0.19% of 360,000 active. AID 602162;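 active means fluorescence ratio to DMSO below 75%, the collection mean minus 3 SD; inconclusive means too few cells collected in the well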;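 further: signal is porphyrin accumulated inside mitochondria; 100% equals median channel fluorescence of DMSO control wells; lower ratio means ABCB6 inhibition with less porphyrin fluorescence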
Target sequence (Q9NP58 whole entry, looked up): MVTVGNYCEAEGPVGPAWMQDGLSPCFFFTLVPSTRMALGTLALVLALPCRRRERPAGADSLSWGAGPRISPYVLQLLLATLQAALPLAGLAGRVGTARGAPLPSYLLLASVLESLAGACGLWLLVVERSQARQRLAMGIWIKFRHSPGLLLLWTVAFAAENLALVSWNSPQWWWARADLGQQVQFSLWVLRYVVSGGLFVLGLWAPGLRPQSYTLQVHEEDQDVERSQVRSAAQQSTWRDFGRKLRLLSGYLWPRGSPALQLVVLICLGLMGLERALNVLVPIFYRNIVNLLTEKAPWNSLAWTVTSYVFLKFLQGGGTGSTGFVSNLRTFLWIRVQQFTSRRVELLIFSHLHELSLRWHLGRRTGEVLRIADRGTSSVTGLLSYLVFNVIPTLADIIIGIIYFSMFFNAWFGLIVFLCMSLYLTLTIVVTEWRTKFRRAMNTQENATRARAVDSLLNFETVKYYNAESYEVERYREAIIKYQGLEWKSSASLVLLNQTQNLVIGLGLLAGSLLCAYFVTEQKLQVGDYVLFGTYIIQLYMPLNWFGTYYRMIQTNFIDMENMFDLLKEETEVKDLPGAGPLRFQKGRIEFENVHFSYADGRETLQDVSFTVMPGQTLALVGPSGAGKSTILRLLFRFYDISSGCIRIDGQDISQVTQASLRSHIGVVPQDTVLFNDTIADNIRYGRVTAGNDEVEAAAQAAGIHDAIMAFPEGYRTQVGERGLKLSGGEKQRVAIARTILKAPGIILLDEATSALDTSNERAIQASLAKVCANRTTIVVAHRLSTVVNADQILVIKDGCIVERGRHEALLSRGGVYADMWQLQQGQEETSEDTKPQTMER
N-glyco inh: N-linked glycosylation inhibition | 0.23% of 360,000 active | reporter increase, % at 12.5 µM | AID 588692 | D54 ERlucT glycosylation luciferase reporter, 24 h; percent of 100 nM tunicamycin response;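 active means mean luciferase reporter signal, scaled so untreated is 0 and the glycosylation-blocking control 100, at or above a set limit in every replicate; inconclusive means mean reaches the limit but not every replicate does; inactive means mean below the limit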;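 further: luciferase carries N-glycosylation sites so blocking glycosylation raises the light; 0% = median of neutral control wells and 100% = median of 100 nM tunicamycin wells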
An asterisk follows results filed as active; i = inactive; ? = inconclusive; nt = no result given; + = active, no number; ! = not confirmed by another sample. Most compounds without a hit are left out; they make up all but 1.6% or so of the library.

SMILES | Myeloid diff MLP | RAD54 inh | Vif inh | ABCB6 inh 2 | N-glyco inh
Cc1cc(C)c2c(N)c3ccccc3nc2n1 | i | 100* | -22 | 107 | 123*
COc1cc(OC)cc(-c2c(-c3cccs3)c3cc(-c4ccc(C(N)=O)cc4)ccc3n2C)c1 | i | 7 | 112* | 96 | -5
Cc1oc(C(C)(C)C)cc1C(=O)N1CCCC1C(=O)O (stereo unspecified) | + | 0 | 9 | 100 | 1
CCN(CC)c1ccc2cc(C(N)=O)c(=O)oc2c1 | i | -11 | 132* | 94 | 2
C[C@H](CO)N1C[C@H](C)[C@@H](CN(C)C(=O)NC2CCCCC2)Oc2ccc(NS(=O)(=O)c3ccc(F)cc3)cc2CC1=O | nt | 12 | nt | nt | nt
CCCC(=O)NC(=S)Nc1cc(-c2nc3ncccc3o2)ccc1C | i | nt | -14 | 97 | 0
CCOC(=O)c1sc2nc(C)cc(C)c2c1N | i | 5 | -13 | 94 | 0
COc1cc(C2c3cc4c(cc3OC(NNC(N)=S)C2C)OCO4)cc(OC)c1OC (stereo unspecified) | ? | nt | 56* | 91 | 11
COc1ccc(-c2cc(C(=O)Nc3ccc4c(c3)OCO4)no2)cc1 | i | -7 | 53* | 100 | -2
CCN1CCN(c2ccc(S(=O)(=O)N3CCCCC3)cc2NC(=O)c2ccccc2)CC1 | i | -6 | nt | 96 | 0
COc1ccccc1Nc1nnc(C)c(=O)[nH]1 | i | -1 | 73* | 101 | 2
COc1nc(-c2ccccc2)cc(-c2ccc3c(c2)OCO3)c1C#N | + | nt | ? | 98 | 12
O=C(C[C@H]1C=C[C@H](NC(=O)c2ccccn2)[C@@H](CO)O1)NCc1cccc(F)c1 | nt | -2 | nt | nt | nt
COc1ccc(OC)c(CNc2ccc3c(c2)CCC3)c1 | + | -4 | -10 | 139 | -6
CCC(=O)N1CC[C@H]2[C@@H]1c1cc(-c3ccc(F)cc3)ccc1N(C)[C@H]2CO | nt | 5 | nt | nt | nt
COc1cc(OC)c2c(-c3cccc(-c4cccc(C)c4)c3)cc(=O)oc2c1 | + | 6 | -2 | 96 | 2
c1ccc(Nc2cccc(Nc3ccccc3)c2)cc1 | i | nt | -1 | 98 | 0
CC1CCC/C(=C\Nc2ccc(O)cc2)C1=O (stereo unspecified) | + | -1 | 0 | 104 | 7
CN(C)Cc1cn(CC[C@H]2CC[C@@H](NS(=O)(=O)c3ccc(-c4ccccc4)cc3)[C@@H](CO)O2)nn1 | nt | 2 | nt | nt | nt
Cc1ccccc1-c1ccc([C@@H]2[C@@H](CO)N3CCCCN(S(C)(=O)=O)C[C@@H]23)cc1 | nt | 7 | nt | nt | nt
CCC(=O)N1CCCc2cc(S(=O)(=O)N3CCN(c4ncccn4)CC3)ccc21 | i | 3 | 5 | 98 | 1
COc1ccc(CNCCNC(=O)c2nonc2N)cc1OC | + | -2 | -2 | 82 | 2
CC(=O)N(C)C[C@H]1Oc2ncc(-c3ccccc3F)cc2C(=O)N([C@@H](C)CO)C[C@H]1C | nt | -5 | nt | nt | nt
N#C/C(=C/c1ccc(-c2ccccc2)o1)c1nc(-c2cccs2)cs1 | + | nt | 6 | 290 | 3
COCCCNc1nc2ccccc2nc1NS(=O)(=O)c1cccc(Cl)c1 | i | -11 | -5 | 113 | 0
SMILES | Myeloid diff MLP | RAD54 inh | Vif inh | ABCB6 inh 2 | N-glyco inh
CCCC1=[N+](CC(C)=O)CCn2c(C)ccc21 | i | nt | -7 | 95 | 0
CCC(=O)N(C)C[C@@H]1Oc2cc(C#CC3CCCCC3)ccc2S(=O)(=O)N([C@@H](C)CO)C[C@@H]1C | nt | 2 | nt | nt | nt
COc1cc2c(cc1OC)C(=O)N1[C@H]3c4cc(C)ccc4OC[C@@H]3[C@H](c3ccccc3)[C@]1(C)C(=O)N2 | i | 6 | 1 | 103 | 52*
Cn1cccc1/C=C1\Cc2ccccc2C1=O | i | 6 | 3 | 95 | -3
Cc1ccccc1S(=O)(=O)NCC[C@H]1CC[C@H](NC(=O)C2CCCCC2)[C@@H](CO)O1 | nt | -6 | nt | nt | nt
CO[C@H]1CN(C)C(=O)c2cc(NC(=O)NC(C)C)ccc2OC[C@H](C)N(C(=O)CC2CC2)C[C@H]1C | nt | 5 | nt | nt | nt
CO[C@@H]1CN(C)C(=O)c2ccc(NC(=O)c3ccc4c(c3)OCO4)cc2OC[C@H](C)N(CC2CC2)C[C@@H]1C | nt | 5 | nt | nt | nt
COCCCNc1nc2c(-c3ccc(Cl)cc3)nnn2c2ccccc12 | i | -3 | -7 | 99 | 3
CC1(C)CC2(C)OC2C2(C1)N=NC(=Nc1ccccc1)O2 (stereo unspecified) | i | nt | 6 | 90 | 45*
O=C1C(O)CC2c3ccccc3CC3(CCCC3)N12 (stereo unspecified) | + | 1 | 15 | 107 | -1
CN1c2ccccc2C(C)(C)[C@]12C=Cc1cc(O)ccc1O2 | i | -7 | 74* | 300 | -1
Cc1cccc(C(=O)N[C@H](C(=O)Nc2nc3ccccc3[nH]2)C(C)C)c1 | ? | nt | 79* | 103 | 9
Nc1sccc1C(=O)NCc1ccccc1 | + | nt | nt | nt | nt
CC(C)CNC(=S)NC1CCCC1 | i | -2 | 63* | 94 | 2
O=C(/C=C(\c1ccc(Cl)cc1)n1cncn1)c1ccc(Cl)cc1 | i | 2 | -7 | 100 | 27*
COCCOC(=O)N1C(=O)[C@@]2(c3cc(C#CCCO)ccc31)[C@H](c1ccccc1OCCO)N1[C@H](c3ccccc3)[C@H](c3ccccc3)OC(=O)[C@H]1[C@@H]2C(=O)N1CCN(c2ncccn2)CC1 | nt | 0 | nt | nt | nt
Cc1ccc(-c2cn3nc(-c4ccccc4)c(-c4ccccc4)nc3n2)cc1 | + | -1 | i | 187 | -3
CCCCNc1c(-c2ccc(SC(C)CC)c(OC)c2)nc2ccc(C)cn12 (stereo unspecified) | i | -3 | -11 | 100 | -8
O=C1C2=C(NC(=S)NC2c2ccc(Cl)cc2)NC(c2ccc(Cl)cc2)N1c1ccc(Cl)cc1 (stereo unspecified) | + | 7 | nt | 96 | 0
COc1ccc(-c2cc(C(F)(F)F)nc(S(=O)(=O)CCCC(=O)Nc3cccnc3Cl)n2)cc1OC | ? | nt | 115* | 100 | -9
NS(=O)(=O)c1ccc(CCNC(=O)C2CCN(C(=O)Nc3ccccc3)CC2)cc1 | i | -5 | 55* | 98 | 0
CC(=O)N1[C@@H](CO)[C@@H]2c3ccccc3N(S(=O)(=O)c3cccc(C)c3)C[C@@H]21 | nt | -2 | nt | nt | nt
O=C(NC1CCCc2ccccc21)c1ccccc1Br (stereo unspecified) | i | 0 | 60* | 90 | -1
CCOC(=O)/C(C#N)=C/c1c(N2CCN(C)CC2)nc2c(C)cccn2c1=O | i | 9 | -1 | 99 | 4

Compound activity as filed in PubChem BioAssay.
